Shown is part of a subset that was picked to be rich in hits.
DUX4 inh: inhibitors of DUX4-driven ZSCAN4 reporter expression, primary screen, 293T cells, Gaussia and Italica luciferase. 293T-iDUX4 ZSCAN4-Gaussia luciferase reporter, 24 h; active compounds read low. activity change, negative = inhibition, % (test concentration not listed). 0.8% of 37,000 active. AID 1224904, 2016;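 active means mean inhibition of at least 10% in the main channel, exceeding the control channel by a set limit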;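 further: 0% = median of neutral control wells and -100% = median of positive control wells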
* = called active by the depositor; ! = not active in a repeat.

For O=C(O)C[C@H]1CC[C@H](NC(=O)CCN2CCCCC2)[C@@H](CO)O1 the results were DUX4 inh 2.
CN1c2ccc(C#Cc3cccnc3)cc2[C@@H]2[C@@H](CCN2C(=O)c2cccc(F)c2)[C@H]1CO was read as DUX4 inh -37*.
Screening Cc1ccccc1-c1cnc2c(c1)C(=O)N([C@H](C)CO)C[C@H](C)[C@@H](CN(C)CC1CCOCC1)O2 returned DUX4 inh 1.
Screening COc1ccc2c3c(n(C)c2c1)[C@@H](CO)N(CC1CC1)CC31CN(C(=O)c2ccccc2)C1 returned DUX4 inh -32*.
Screening O=C(Nc1ccccc1F)N1CCCCN2[C@H](C1)[C@H](c1ccc(C#Cc3cccnc3)cc1)[C@@H]2CO returned DUX4 inh -10.
Cc1cccc(S(=O)(=O)N2CCCCN3[C@H](CO)[C@H](c4ccc(-c5ccncc5)cc4)[C@H]3C2)c1 was read as DUX4 inh -7.
CCC(=O)N1CC2(C1)[C@H](c1ccccc1)[C@H](CO)N2Cc1cc(F)ccc1F was read as DUX4 inh 2.
`O=S(=O)(c1cccs1)N1CCCCN2[C@H](CO)[C@@H](c3ccc(Br)cc3)[C@H]2C1` gave DUX4 inh -9.
Screening COc1ccc(C#Cc2ccc([C@H]3[C@H](CO)N4CCCCN(C)C[C@@H]34)cc2)cc1 returned DUX4 inh -26*.
For C[C@H](NC(=O)[C@H]1[C@H](CO)[C@H]2Cn3c(ccc(-c4cccnc4)c3=O)[C@@H]1N2C)c1ccccc1 the results were DUX4 inh -2.
Screening COc1ccc(C#Cc2ccc3c(c2)[C@@H]2[C@@H](CCN2C(=O)c2cccc(F)c2)[C@@H](CO)N3)cc1 returned DUX4 inh 21.
Screening N#Cc1cccc(-c2ccc3c(c2)[C@@H]2[C@@H](CCN2Cc2cncnc2)[C@@H](CO)N3)c1 returned DUX4 inh -5.
`O=S(=O)(c1ccccc1)N1CCCCN2[C@H](CO)[C@H](c3ccc(C#CC4CCCC4)cc3)[C@@H]2C1` gave DUX4 inh 23.
For CN(C)C(=O)c1cccc(-c2ccc([C@@H]3[C@@H](CO)N4CCCCN(C(=O)C5CCC5)C[C@H]34)cc2)c1 the results were DUX4 inh 29.
For CN(C)CCCNC(=O)C[C@H]1CC[C@@H]2[C@H](COC[C@@H](O)CN2C(=O)c2ccncc2)O1 the results were DUX4 inh 12.
COc1ccc2c3c(n(C)c2c1)[C@@H](CO)N(CC1CC1)CC31CCN(C(=O)CC2CC2)CC1 was read as DUX4 inh -2.
Screening CCC(=O)N1CCCCN2[C@H](C1)[C@@H](c1ccc(-c3cccc(C#N)c3)cc1)[C@@H]2CO returned DUX4 inh 4.
COc1ccc(C#Cc2ccc3c(c2)[C@@H]2[C@@H](CCN2C(C)=O)[C@@H](CO)N3)cc1 was read as DUX4 inh 19.
`CN1CCCCN2[C@H](CO)[C@H](c3ccc(C#Cc4ccccc4F)cc3)[C@@H]2C1` gave DUX4 inh 6.
Screening O=S(=O)(c1ccccc1)N1CCCCN2[C@H](CO)[C@H](c3ccc(C#CC4CCCC4)cc3)[C@H]2C1 returned DUX4 inh -19*.
For O=C(Cc1ccccc1)N1CC(=O)N2[C@H](CO)[C@@H](c3ccc(C#CCc4ccccc4)cc3)[C@@H]2C1 the results were DUX4 inh -33*.
For C[C@@H]1CCCCO[C@H](CN(C)C(=O)C2CCCCC2)[C@H](C)CN([C@H](C)CO)C(=O)c2cc(N(C)C)ccc2O1 the results were DUX4 inh 0.
For OC[C@@H]1[C@@H](c2ccc(-c3cccc(F)c3)cc2)[C@H]2CN(Cc3cncnc3)CCCCN12 the results were DUX4 inh 4.
For CCCN1[C@H](C(=O)OC)[C@@H](CO)[C@@H]2Cn3c(ccc(C4=CCCCC4)c3=O)[C@@H]21 the results were DUX4 inh 1.
For COc1ccc2c3c([nH]c2c1)[C@H](CO)N(Cc1ccccc1F)CC31CN(C)C1 the results were DUX4 inh -6.
Screening COc1cccc(CN2C[C@@H]3N[C@H](C2)C3c2ccc(-c3ccncc3)cc2)c1 (some centres not stated) returned DUX4 inh -26*!.
Screening CN(C)C(=O)c1ccc(-c2ccc(C3[C@@H]4CN(C(=O)Cc5ccncc5)C[C@H]3N4)cc2)cc1 (some centres not stated) returned DUX4 inh 16.
CN(C)C(=O)c1ccc(-c2ccc3c(c2)[C@H]2[C@H](CCN2Cc2cncnc2)[C@H](CO)N3)cc1 was read as DUX4 inh 5.
Screening CN(C)C(=O)C[C@@H]1CC[C@H]2[C@@H](COC[C@@H](O)CN2Cc2ccc(C(F)(F)F)cc2)O1 returned DUX4 inh -4.
`OC[C@@H]1[C@H](c2ccc(C#Cc3ccccc3F)cc2)[C@@H]2CN(Cc3cncnc3)CCCCN12` gave DUX4 inh -5.
O=C(c1ccc(F)cc1)N1CC[C@@H]2[C@@H](CO)Nc3ccc(C#Cc4ccc(F)cc4)cc3[C@@H]21 was read as DUX4 inh -52*.
For O=C(Cc1ccccc1)N1CC[C@H]2[C@H](CO)Nc3ccc(C#Cc4ccccc4)cc3[C@H]21 the results were DUX4 inh 9.
For COc1ccc(CNC(=O)C[C@@H]2CC[C@H](NC(=O)CN(C)C)[C@@H](CO)O2)cc1 the results were DUX4 inh 3.
`C[C@H]1CN([C@@H](C)CO)C(=O)c2ccccc2-c2ccccc2CO[C@H]1CN(C)Cc1ccc(O)cc1` gave DUX4 inh 4.
`COc1ccccc1C(=O)N1C[C@H]2[C@@H](c3ccccc31)[C@@H](CO)N2C(=O)Nc1ccccc1` gave DUX4 inh -1.
Screening O=C(C1CCCCC1)N1CC2(C1)[C@H](c1ccccc1)[C@@H](CO)N2Cc1ccc(Cl)cc1 returned DUX4 inh -51*.
For CO[C@@H]1CN(C)C(=O)c2ccc(NC(=O)Cc3ccccc3)cc2OC[C@@H](C)N(C(C)=O)C[C@H]1C the results were DUX4 inh 0.
`O=C(c1ccc(F)cc1)N1CC[C@H]2[C@H](CO)Nc3ccc(C#Cc4ccccc4F)cc3[C@H]21` gave DUX4 inh 0.
For N#Cc1ccc(-c2ccc(C3[C@H]4CNC[C@@H]3N4C(=O)Nc3ccc(Cl)cc3)cc2)cc1 (some centres not stated) the results were DUX4 inh 5.
For CCC(=O)N1C[C@@H](C)[C@@H](OC)CN(C)C(=O)c2cc(NC(=O)NC3CCCC3)ccc2OC[C@@H]1C the results were DUX4 inh 1.
Screening COc1cccc(NC(=O)N2CC3(C2)[C@H](c2ccccc2)[C@@H](CO)N3C(=O)C2CCCC2)c1 returned DUX4 inh -8.
O=C(NCc1ccncc1)[C@@H]1N[C@@H]2c3ccc(/C=C/c4ccccc4)c(=O)n3C[C@@H]2[C@H]1CO was read as DUX4 inh -4.
For CO[C@@H](CN(C)C(=O)c1cnccn1)[C@@H](C)CN([C@H](C)CO)S(=O)(=O)c1ccc(Cl)cc1 the results were DUX4 inh 8.
For C[C@@H]1CC=CC[C@@H](c2ccccc2)NC(=O)[C@H](Cc2ccccc2)N(C)C(=O)c2ccccc2O1 (mixture of isomers) the results were DUX4 inh 2.

Compound activity: PubChem, Broad Institute
